The experiment in a line: qHTS Assay for Identifying a Potential Treatment of Ataxia-Telangiectasia: SAR for Probe. The following applies: F2112 A-T fibroblasts, NCS-induced pKAP1 AlphaLISA. From the text:
NIH Chemical Genomics Center [NCGC] NIH Molecular Libraries Probe Centers Network [MLPCN] MLPCN Grant: MH089030-01 Assay Submitter (PI): Wei Zheng and Yosef Shiloh Ataxia-telangiectasia (A-T) is a devastating and progressive disease for which, there is no cure. Although A-T is a multisystem disease, it is stereotyped characterized by its neurological symptoms such as truncal ataxia, due to cerebellar cortical degeneration of the Purkinje and granule cells. Other symptoms of A-T are telangiectasias (dilated blood vessels), primary immunodeficiency, marked sensitivity to ionizing radiation (IR), chromosomal instability and predisposition to cancer. The underlying genetic cause of A-T is null mutations in the ATM (A-T mutated) gene. ATM is a nuclear serine/threonine kinase that functions as a master regulator of the cellular responses to double strand breaks (DSBs) in the DNA. Upon activation by DSBs, ATM phosphorylates a plethora of downstream targets, including KAP-1 on Ser82452. […] To screen for small molecules that will compensate for the loss of ATM in cells derived from A-T patients, we monitored KAP-1 phosphorylation as a readout for ATM-like activity using an AlphaLISA assay. […]
qHTS Assay Protocol: Step,Parameter,Value,Description 1. […] Readout, EnVision, EnVision plate reader. […] EnVision protocol for 1536-well AlphaScreen read (30ms excitation, 100ms read), about 10 min/plate.
On the technique in general: qHTS replaces the single test concentration by a dilution series.

Values joined by “and” are separate entries in the source; they are usually repeats but may differ in a detail not shown here. Equal values may be shown once. Records with an inconclusive call do not appear. Active and inactive are the calls of the source. Calls follow the shape of the dose curve; as a rule, active = well fitted activation curve with a large enough effect; inconclusive = small, poorly fitted or top-dose-only effect; inactive = flat fitted curve, though single readings scatter.

Take `CC(=O)c1c(O)c(C)c(O)c(Cc2c(O)c3c(c(C(=O)/C=C/c4ccccc4)c2O)OC(C)(C)C=C3)c1O`: the Potency was 29.2 µM (active) and 10 µM (active).
